Laboratory results reported in publication PMC5700166.

What follows are sequences tested against T1, GST-Nv-NF-kB (Ser allele) (Nematostella vectensis, UniProt A7UNT2 2-411) (assay: protein-binding microarray (PBM); PBM: ~300 nM protein, 6 mM HEPES pH 7.8, 80 mM KCl, 0.5 mM EDTA, 0.5 mM EGTA, 6% glycerol, 35 ng/ul poly-dIdC, 1% milk, 1 h, room temperature; Ap Aiptasia and Nv Nematostella (sea anemones) / Co Capsaspora / Aq Amphimedon (sponge) / Dm Drosophila / Hu human; RHD is the Rel homology domain; high values mean tight binding). Settings: dsDNA, one strand shown.
T1 sequence: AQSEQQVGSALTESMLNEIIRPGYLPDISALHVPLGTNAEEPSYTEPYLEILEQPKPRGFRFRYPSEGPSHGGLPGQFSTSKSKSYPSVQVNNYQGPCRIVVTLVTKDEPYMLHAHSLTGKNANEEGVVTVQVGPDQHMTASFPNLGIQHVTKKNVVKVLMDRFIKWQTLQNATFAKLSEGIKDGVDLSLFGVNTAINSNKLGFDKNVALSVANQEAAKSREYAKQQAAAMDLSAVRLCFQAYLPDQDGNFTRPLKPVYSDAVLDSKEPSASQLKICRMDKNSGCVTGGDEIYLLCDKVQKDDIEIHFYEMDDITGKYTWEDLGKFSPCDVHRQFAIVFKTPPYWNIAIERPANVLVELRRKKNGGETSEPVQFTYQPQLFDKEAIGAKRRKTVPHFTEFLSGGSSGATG

Sequence | binding signal [z-score]
CCGATTAACATCAATAAAATCCCTGATGTTAATCGGGTCTTGATTCGCTTGACGCTGCTG | 4.09
CCGATTAACATCAGGGGGTTGCATGATGTTAATCGGGTCTTGATTCGCTTGACGCTGCTG | 4.66
CCGATTAACATCAGGGAGTTTACTGATGTTAATCGGGTCTTGATTCGCTTGACGCTGCTG | 3.63
CCGATTAACATCAAAATACCCCTTGATGTTAATCGGGTCTTGATTCGCTTGACGCTGCTG | 6.34
CCGATTAACATCACGTGGGGCGTTGATGTTAATCGGGTCTTGATTCGCTTGACGCTGCTG | 1.01
CCGATTAACATCAAGAGTCCCCCTGATGTTAATCGGGTCTTGATTCGCTTGACGCTGCTG | 5.78
CCGATTAACATCACAGCAGTACCTGATGTTAATCGGGTCTTGATTCGCTTGACGCTGCTG | 3.01
CCGATTAACATCAAAAATATTCCTGATGTTAATCGGGTCTTGATTCGCTTGACGCTGCTG | 1.03
CCGATTAACATCAGGTATTTCCATGATGTTAATCGGGTCTTGATTCGCTTGACGCTGCTG | 1.6
CCGATTAACATCATGCCCGGGAATGATGTTAATCGGGTCTTGATTCGCTTGACGCTGCTG | 1.07
CCGATTAACATCAAGGAACCCCCTGATGTTAATCGGGTCTTGATTCGCTTGACGCTGCTG | 6.23
CCGATTAACATCAGAAGTCCCCCTGATGTTAATCGGGTCTTGATTCGCTTGACGCTGCTG | 6.47
CCGATTAACATCAAAAGCCCCCATGATGTTAATCGGGTCTTGATTCGCTTGACGCTGCTG | 5.01
CCGATTAACATCAAAAAATCCCTTGATGTTAATCGGGTCTTGATTCGCTTGACGCTGCTG | 5.87
CCGATTAACATCAGAAATACCCATGATGTTAATCGGGTCTTGATTCGCTTGACGCTGCTG | 4.71
CCGATTAACATCAAAGAGTCCCCTGATGTTAATCGGGTCTTGATTCGCTTGACGCTGCTG | 6.03
CCGATTAACATCAGGGGGGGGGATGATGTTAATCGGGTCTTGATTCGCTTGACGCTGCTG | 5.68
CCGATTAACATCAAACCCCCCCTTGATGTTAATCGGGTCTTGATTCGCTTGACGCTGCTG | 4.97
CCGATTAACATCAGGGCACCCCCTGATGTTAATCGGGTCTTGATTCGCTTGACGCTGCTG | 3.83
CCGATTAACATCAGATCCCCCCCTGATGTTAATCGGGTCTTGATTCGCTTGACGCTGCTG | 5.97

Sequence | binding signal [z-score]
CCGATTAACATCAGGGATGCCCCTGATGTTAATCGGGTCTTGATTCGCTTGACGCTGCTG | 4.08
CCGATTAACATCAAGGGGGGGAATGATGTTAATCGGGTCTTGATTCGCTTGACGCTGCTG | 6
CCGATTAACATCAGAAATGCCCCTGATGTTAATCGGGTCTTGATTCGCTTGACGCTGCTG | 3.44
CCGATTAACATCAGGGGATATACTGATGTTAATCGGGTCTTGATTCGCTTGACGCTGCTG | 5.69
CCGATTAACATCAAACCACCCCCTGATGTTAATCGGGTCTTGATTCGCTTGACGCTGCTG | 3.66
CCGATTAACATCAGGCCTTCCCCTGATGTTAATCGGGTCTTGATTCGCTTGACGCTGCTG | 5.25
CCGATTAACATCACCCCCTCCCCTGATGTTAATCGGGTCTTGATTCGCTTGACGCTGCTG | 3.78
CCGATTAACATCACTCCCCCCCCTGATGTTAATCGGGTCTTGATTCGCTTGACGCTGCTG | 4.8
CCGATTAACATCACCAAACCCCCTGATGTTAATCGGGTCTTGATTCGCTTGACGCTGCTG | 6.38
CCGATTAACATCATCTCCCCCCATGATGTTAATCGGGTCTTGATTCGCTTGACGCTGCTG | 3.69
CCGATTAACATCACTTCCCCCCATGATGTTAATCGGGTCTTGATTCGCTTGACGCTGCTG | 4.67
CCGATTAACATCAGGGACTTTAATGATGTTAATCGGGTCTTGATTCGCTTGACGCTGCTG | 6.21
CCGATTAACATCAGGGATTTTTATGATGTTAATCGGGTCTTGATTCGCTTGACGCTGCTG | 5.24
CCGATTAACATCATAAAAAAAAATGATGTTAATCGGGTCTTGATTCGCTTGACGCTGCTG | 1.09
CCGATTAACATCACGGGGTTTTCTGATGTTAATCGGGTCTTGATTCGCTTGACGCTGCTG | 5.22
CCGATTAACATCAATCCCCCCCGTGATGTTAATCGGGTCTTGATTCGCTTGACGCTGCTG | 4.97
CCGATTAACATCAAGCTCTAAGGTGATGTTAATCGGGTCTTGATTCGCTTGACGCTGCTG | 1
CCGATTAACATCAAGGGGGATACTGATGTTAATCGGGTCTTGATTCGCTTGACGCTGCTG | 5.52
CCGATTAACATCACGCATCCCCCTGATGTTAATCGGGTCTTGATTCGCTTGACGCTGCTG | 6.09
